The values that follow come from PubChem BioAssay (NCATS).

One assay concerns HeLa. As to the kind of experiment: Primary qHTS to identify gynecologic anti-cancer compounds using libraries of approved drugs and bioactive compounds (AID 1345084). Note: nearly all actives have a fitted effect of over 55% in size. The note with it: Gynecologic cancer cell panel viability, ATPlite luminescence, 48 h; series mostly up to 57.5 µM. The procedure, abridged: (§1)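 In this quantitative HTS, cell killing is estimated from loss of ATP-dependent luciferase light. Cells see five compound concentrations over a 48 h exposure.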
In general terms: In qHTS, concentration-response curves come from the screen itself.

The next assay relates to Hek293T. The assay is described as above. The note with it: Gynecologic cancer cell panel viability, ATPlite luminescence, 48 h, control line for the selectivity index; series mostly up to 57.5 µM. A digest of the protocol: as §1
Background: In ATP-based viability assays light output follows the ATP content of the culture.

In the next assay the test system is JEG-3. The description is as above. The note with it: Gynecologic cancer cell panel viability, ATPlite luminescence, 48 h; series mostly up to 57.5 µM. A digest of the protocol:
as §1

Another assay deals with OV90. The assay is described as above. To be noted: Gynecologic cancer cell panel viability, ATPlite luminescence, 48 h; series mostly up to 57.5 µM. The procedure, abridged: as §1
In another assay the test system is PA-1. The description is as above. The note with it: Gynecologic cancer cell panel viability, ATPlite luminescence, 48 h; series mostly up to 57.5 µM. The procedure, abridged: as §1
In the next assay the test system is SKOV3. The assay is described as above. To be noted: Gynecologic cancer cell panel viability, ATPlite luminescence, 48 h; series mostly up to 57.5 µM. A digest of the protocol:
as §1

The next assay concerns Tov-21-G. The assay is described as above. To be noted: Gynecologic cancer cell panel viability, ATPlite luminescence, 48 h; series mostly up to 57.5 µM. A digest of the protocol: as §1
For another assay, the system named is Tov112D. Described as above. To be noted: Gynecologic cancer cell panel viability, ATPlite luminescence, 48 h; series mostly up to 57.5 µM. A digest of the protocol:
as §1

The nature of assay [1]: Drug repurposing screens with cells derived from glioblastoma tumor samples (AID 1345199). Note: nearly all actives have a fitted effect of over 40% in size. The note with it: GBM patient neurospheres viability, ATP luminescence, 48 h. The procedure, abridged: (§2)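 Four patient lines of CD133+ GBM neurospheres were screened at several concentrations; hits were retested in those lines plus three slower-growing GBM lines, using 48-hour treatment and ATP-based viability.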

The subject of a further assay is astro. Described as above. The note with it: viability, ATP luminescence, 48 h; series mostly up to 45.9 µM. A digest of the protocol:
as §2

Setting [2] is: at 20 µM (top of the series), tumour line C.
The mark [3] stands for this setting: at 21.2 µM (top of the series), tumour line B.
The mark [4] stands for this setting: at 21.2 µM (top of the series), tumour line D.
[5] abbreviates: at 45.9 µM (top of the series), tumour line B.
[6] abbreviates: at 46.1 µM (top of the series), tumour line C.
The mark [7] stands for this setting: at 45.9 µM (top of the series), tumour line D.
Setting [8] is: at 46 µM (top of the series), tumour line A.
[9] abbreviates: at 21.3 µM (top of the series), tumour line A.

“And” between values parts separate entries of the source, which are not always exact repeats. Identical values can stand only once. Inconclusive results are not listed. A number with no mark means an inactive call. The source made the active and inactive calls. Calls come from the whole dose curve; as a rule, active = well fitted curve in the direction sought with a large enough effect; inconclusive = small, poorly fitted or top-dose-only effect, or another doubt; inactive = no such curve, though single readings can be large; an effect the other way counts as inactive or inconclusive.
% is set by controls: 0 for no effect and ±100 for the full control effect; potency is the fitted concentration of half-maximal effect.

In the case of `O=C(OCCOCCO)c1ccccc1Nc1cccc(C(F)(F)F)c1`, the Potency result in the assay on HeLa, with Hek293T, in the assay on JEG-3, in the assay with OV90, with PA-1 and in the assay on SKOV3 was “inactive” in each case. Also, the Potency result in the assay on Tov-21-G and in the assay on Tov112D was “inactive” throughout. The figures for the activity, negative = cell killing in assay [1] (setting [2]), in assay [1] (setting [3]) and in [1] (setting [4]) were -19.4%, 0.602% and -4.96%, respectively.

On to `CC/C(=C(/CC)c1ccc(O)cc1)c1ccc(O)cc1`, for which the Potency result in the assay on HeLa, with Hek293T, in the assay with JEG-3, in the assay with OV90, in the assay on PA-1 and with SKOV3 was “inactive” each time. Moreover, the Potency result in the assay with Tov-21-G and with Tov112D was “inactive” throughout. The activity, negative = cell killing in assay [1] (setting [5]) was -24.8%; in assay [1] (setting [6]), -3.33%. In addition, the Potency in [1] (tumour line A) is 14.1 µM (active).

Regarding `CC(C)n1nc(-c2cc3cc(O)ccc3[nH]2)c2c(N)ncnc21`, the Potency is 17.8 µM (active) and 14.1 µM (active) in the assay with HeLa; 3.98 µM (active) with Hek293T; 5.01 µM (active) and 2.82 µM (active) in the assay with OV90; 4.47 µM (active) in the assay with PA-1; 1 µM (active) and 631 nM (active) in the assay with SKOV3; 11.2 µM (active) and 4.47 µM (active) with Tov-21-G. In addition, in the assay on Tov112D, the Potency is 7.94 µM (active). Moreover, in the assay with JEG-3, the Potency result was “inactive”.

As for `O=C(Nc1ccc(Cl)c(Cl)c1)C1CC1`, the Potency entry in the assay with HeLa, with Hek293T, in the assay with JEG-3, with OV90, with PA-1 and in the assay on SKOV3 was “inactive” each time. The Potency entry with Tov-21-G and in the assay with Tov112D was “inactive” each time. In addition, in assay [1] (setting [5]), the activity, negative = cell killing is -26.9%. In addition, the Potency in assay [1] (tumour line A) is 28.2 µM (active); in assay [1] (tumour line C), 23.1 µM (active); in [1] (tumour line D), 20 µM (active).

With `CCCCCCc1ccc(O)cc1O`, the Potency entry in the assay on HeLa, in the assay with Hek293T, with JEG-3, with OV90, in the assay with PA-1 and in the assay with SKOV3 was “inactive” in each case. Moreover, the Potency result in the assay on Tov-21-G and with Tov112D was “inactive” each time. The results for the activity, negative = cell killing in [1] (setting [5]) and in assay [1] (setting [6]) were -28.1% and -19.2%, respectively. In addition, in [1] (tumour line A), the Potency is 10 µM (active).

`COc1cc(C(=S)N2CCOCC2)cc(OC)c1OC`: the Potency entry in the assay with HeLa, in the assay on Hek293T, in the assay on JEG-3, in the assay with OV90, with PA-1 and in the assay with SKOV3 was “inactive” in each case. The Potency result with Tov-21-G and with Tov112D was “inactive” each time. Further, the activity, negative = cell killing was -7.77% in assay [1] (setting [5]), -20% in assay [1] (setting [7]), -25.7% in [1] (setting [8]) and -20.5% in [1] (setting [6]).

As to `OCc1ccccc1O`, the Potency entry with HeLa, with Hek293T, with JEG-3, with OV90, in the assay on PA-1 and in the assay on SKOV3 was “inactive” throughout. Further, the Potency entry with Tov-21-G and with Tov112D was “inactive” in each case. The activity, negative = cell killing in [1] (setting [5]) is -10.5%; in assay [1] (setting [7]) it was -12.8%; in assay [1] (setting [8]), -23.4%; in assay [1] (setting [6]) it was -1.35%.

Take `CC(=O)OCC(=O)[C@@]12OC(C)(C)O[C@@H]1C[C@H]1[C@@H]3C[C@H](F)C4=CC(=O)C=C[C@]4(C)[C@@]3(F)[C@@H](O)C[C@@]12C`: the Potency result in the assay on HeLa, in the assay with Hek293T, with JEG-3, in the assay on OV90, in the assay on PA-1 and with SKOV3 was “inactive” throughout. In addition, the Potency entry with Tov-21-G and in the assay on Tov112D was “inactive” each time. The activity, negative = cell killing is -14.9% in assay [1] (setting [2]), -15.5% in assay [1] (setting [3]) and -1.98% in assay [1] (setting [9]).

Take `Cc1nc2n(c(=O)c1CCN1CCC(c3noc4cc(F)ccc34)CC1)CCC[C@H]2O`: the Potency entry in the assay on HeLa, in the assay with Hek293T, in the assay on JEG-3, in the assay with OV90, with PA-1 and with SKOV3 was “inactive” throughout. Besides, the Potency result in the assay on Tov-21-G and in the assay on Tov112D was “inactive” throughout. For the same compound, the activity, negative = cell killing is -11% in assay [1] (setting [5]), -35.1% in assay [1] (setting [7]) and -8.74% in assay [1] (setting [6]). In [1] (tumour line A), the Potency is 15.8 µM (active).

Regarding `N[C@H](Cc1c[nH]c2ccccc12)C(=O)O`, the Potency entry in the assay with HeLa, with Hek293T, with JEG-3, in the assay on OV90, in the assay with PA-1 and in the assay on SKOV3 was “inactive” throughout. For the same compound, the Potency entry with Tov-21-G and in the assay on Tov112D was “inactive” throughout. The figures for the activity, negative = cell killing in [1] (setting [8]) and in assay [1] (setting [6]) were 21.7% and 0.799%, respectively. Further, in [1] (tumour line B), the Potency was 35.5 µM (active).

Turning to `COc1cc2c(cc1OC)[C@@H]1CC(=O)[C@@H](CC(C)C)CN1CC2`, the Potency result in the assay with HeLa, in the assay on Hek293T, with JEG-3, with OV90, with PA-1 and with SKOV3 was “inactive” in each case. Besides, the Potency result in the assay on Tov-21-G and in the assay with Tov112D was “inactive” throughout. The activity, negative = cell killing in assay [1] (setting [6]) is 1.4%. Moreover, the Potency in [1] (tumour line A) is 28.2 µM (active).

Take `CCOC(=O)/C=C(C)/C=C/C=C(C)/C=C/c1c(C)cc(OC)c(C)c1C`: the Potency entry in the assay on HeLa, in the assay with Hek293T, in the assay on JEG-3, with OV90, with PA-1 and in the assay with SKOV3 was “inactive” in each case. Further, the Potency entry in the assay with Tov-21-G and with Tov112D was “inactive” throughout.

For the compound `NC(=O)C(=O)N/N=C/c1ccc([N+](=O)[O-])o1`, the Potency result with HeLa, in the assay with Hek293T, in the assay on JEG-3, in the assay with OV90, in the assay on PA-1 and with SKOV3 was “inactive” each time. For the same compound, the Potency entry in the assay with Tov-21-G and in the assay with Tov112D was “inactive” in each case. Moreover, the activity, negative = cell killing in assay [1] (setting [6]) is 10.3%. Besides, the Potency in [1] (tumour line A) was 35.5 µM (active).

For `CCCCCCCCCCCCCCNCCO`, the Potency entry in the assay on HeLa, in the assay with Hek293T, in the assay on JEG-3, in the assay on OV90, in the assay with PA-1 and with SKOV3 was “inactive” each time. Moreover, the Potency result in the assay with Tov-21-G and in the assay with Tov112D was “inactive” each time.

Regarding `C=C1C[C@H]2[C@@H]3C=C(C)C4=CC(=O)CC[C@]4(C)[C@H]3CC[C@]2(C)[C@@]1(OC(C)=O)C(C)=O`, the Potency entry in the assay on HeLa, in the assay with Hek293T, in the assay on JEG-3, in the assay on OV90, in the assay on PA-1 and with SKOV3 was “inactive” throughout. In addition, the Potency result in the assay on Tov-21-G and in the assay with Tov112D was “inactive” each time. Further, the results for the activity, negative = cell killing in assay [1] (setting [5]), in [1] (setting [7]) and in [1] (setting [6]) were -28.2%, -24.4% and -11.9%, respectively.

Consider `C[C@H]1C[C@H]2[C@@H]3CCC4=CC(=O)C=C[C@]4(C)[C@@]3(Cl)[C@@H](O)C[C@]2(C)[C@@]1(O)C(=O)CO`, for which the Potency result in the assay with HeLa, in the assay with Hek293T, with JEG-3, in the assay on OV90, in the assay with PA-1 and with SKOV3 was “inactive” each time. For the same compound, the Potency result with Tov-21-G, in the assay with Tov112D and in the assay with astro was “inactive” throughout. The activity, negative = cell killing was -17% in assay [1] (setting [5]), -11.6% in [1] (setting [7]), -29.5% in assay [1] (setting [8]) and -24.3% in assay [1] (setting [6]).

`NC(=O)c1cc[n+](CC2=C(C(=O)[O-])N3C(=O)[C@@H](NC(=O)Cc4cccs4)[C@H]3SC2)cc1`: the Potency entry in the assay on HeLa, in the assay with Hek293T, in the assay with JEG-3, in the assay on OV90, with PA-1 and in the assay with SKOV3 was “inactive” each time. The Potency entry in the assay with Tov-21-G and in the assay with Tov112D was “inactive” each time. Also, the activity, negative = cell killing was -2.18% in [1] (setting [2]), -10.7% in assay [1] (setting [3]), -13.1% in assay [1] (setting [4]) and -27.6% in assay [1] (setting [9]).
